Bioassay records deposited in PubChem BioAssay by National Center for Advancing Translational Sciences (NCATS).
Rows were chosen to be rich in hits. Some 13% of all compounds tested hit in one or more screens of this group.
LASV entry inh – blocks Lassa virus binding to or entry into cells. 1.2% of 300,000 active. Potency, µM (series often up to 37.9 µM), hits mostly inhibitors. Lassa virus pseudotype entry inhibition, cell reporter; calls by dose curve; tested in HEK293 cells; also: nearly all actives have a fitted effect of over 50% in size
FMDV inh – foot and mouth disease virus antiviral activity. AID 1159524. FMDV antiviral cell-based qHTS. Potency, µM (doses to about 57.9 µM), actives largely listed as inhibitors. 1.2% of 410,000 active; calls by dose curve; tested in HEK293T cells; also: read-out not given here; nearly all actives have a fitted effect of over 45% in size
MARV entry inh – Marburg virus entry inhibition | Marburg virus pseudotyped entry inhibition, cell reporter | Potency, µM (doses to about 37.8 µM), most hits filed as inhibitors | 1.8% of 300,000 active; calls by dose curve; tested in HEK293 cells
HCV inh – blocks hepatitis C virus; Huh7.5.1 HCVcc-Cre infection, luciferase reporter, 44 h; Potency, µM (highest dose often 41.8 µM), hits mostly inhibitors; 3.4% of 340,000 active; active = well fitted inhibition curve with a large enough effect; inconclusive = small, poorly fitted or top-dose-only effect, or another doubt; inactive = no such curve, though single readings can be large or run the other way
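Cells seeded at 1,000/well and cultured 4 h, then compounds added followed by HCVcc-Cre virus (~0.5 moi). After 44 h further culture, luciferase substrate was added, plates held 15 min at room temperature, and luminescence read for 15 sec.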
Shiga inhibitor – Shiga toxin inhibition | Vero cells, Shiga toxin protein synthesis inhibition reporter | 9.2% of 290,000 active | AID 2315 | inhibition, % at 38.7 µM; in the data active = inhibition mostly above about 28%, no sharp cut-off; inactive = mostly below about 43%
Cycloheximide cs – affects cycloheximide protein synthesis inhibition readout, counter-screen; 12% of 300,000 active; cell reporter, cycloheximide protein synthesis inhibition counterscreen; max response, %; in the data active = max response mostly above about 13%, no sharp cut-off; inactive = mostly below about 14%; also: read at 38.3 µM for the half of the compounds with a filed dose
Hits are given with their value; – = inactive; ? = inconclusive; · = no result given.

SMILES | LASV entry inh | FMDV inh | MARV entry inh | HCV inh | Shiga inhibitor | Cycloheximide cs
Cc1ccc(C2Oc3ccccc3C3=C2C(c2cccs2)n2ncnc2N3)cc1 (stereo not drawn) | ? | – | ? | 13µM | – | –
Cc1cc(C(=O)CSc2nnc(N)s2)c(C)n1Cc1ccco1 | – | – | ? | – | 57 | 39
C=CCn1c(/N=C/c2ccc(N(C)C)cc2)nc2ccccc21 | – | – | ? | – | – | –
CCN(CC)S(=O)(=O)c1cnccc1N1CCN(c2cccc(Cl)c2)CC1 | ? | 39.8µM | ? | – | – | –
COc1ccc(OC)c(Nc2ncnc3c2cnn3-c2ccccc2)c1 | – | · | – | – | – | 21.2
O=C1COc2ccc(C(=O)CSc3ccccc3C(=O)O)cc2N1 | · | – | · | – | – | –
Cc1ccc(N2CC(C(=O)OCC(=O)c3c(N)n(CC(C)C)c(=O)n(C)c3=O)CC2=O)cc1 (stereo not drawn) | – | – | – | – | · | ·
CC(=O)c1ccc(N=Nc2ccc(C)cc2)cc1 | ? | ? | ? | – | 40.7 | 22.0
COc1cccc(C(=O)/C=C/Nc2ccc(S(=O)(=O)Nc3nc(C)cc(C)n3)cc2)c1 | – | – | – | – | – | –
COC1=C(c2ccccc2)C(=O)c2ccccc2C1=O | – | ? | – | ? | – | –
Cc1ccccc1NC(=O)n1ncc2cc(Cl)ccc21 | – | – | – | – | – | 21
O=C(CN1C(=O)c2ccccc2S1(=O)=O)Nc1ccccn1 | – | – | – | – | · | ·
Cc1ccc(-c2nc3ccsc3c(=O)[nH]2)cc1 | ? | – | ? | – | 103 | 42
NNC(=O)c1ccc2ccccc2n1 | · | ? | · | – | – | –
c1ccc(N2CCN(c3ncnc4c3nc3n4CCCCC3)CC2)cc1 | ? | 10µM | · | · | · | ·
Cc1cc(NC(=O)c2ccc(Cl)cc2)c(C)cc1O | – | – | ? | – | – | –
O=C(NCCc1ccccc1)/C(=N\O)c1ccccc1 | ? | – | ? | – | 52 | 45
CC(=O)Nc1ccc(NC(=O)c2c(C)noc2C)cc1 | · | – | · | – | – | –
O=C(Nc1ccc2c(c1)OCO2)C1CCN(S(=O)(=O)c2cccs2)CC1 | – | – | – | – | 42 | 8.4
CNc1ccc(C(=O)Oc2cc(O/N=[N+](\[O-])N(C)C)c([N+](=O)[O-])cc2[N+](=O)[O-])cc1 | · | · | · | · | 73 | 40
OC1(C#Cc2c(-c3ccsc3)oc3ccc(N4CCOCC4)cc23)CCCCC1 | · | – | · | 5.62µM | · | ·
Nc1c(C(=O)c2ccc(Br)s2)oc2ccccc12 | – | – | ? | – | – | 22.9
Cc1c(Cl)ccc2c(C(N)=O)cc(-c3ccccn3)nc12 | – | – | ? | – | – | –
COC(=O)c1cc(C(=O)Nc2cc(C)on2)cc([N+](=O)[O-])c1 | – | – | ? | – | · | –
CC(C)COc1ccc(-c2nnc(-c3ccncc3)o2)cc1 | ? | – | – | ? | 111 | 38
SMILES | LASV entry inh | FMDV inh | MARV entry inh | HCV inh | Shiga inhibitor | Cycloheximide cs
COc1ccc(COc2ccccc2C(=O)NCc2ccccc2)cc1F | ? | ? | ? | 10µM | – | –
CC1CCCN(S(=O)(=O)c2cnc[nH]2)C1 (stereo not drawn) | · | – | · | – | – | –
CCOc1ccc(CCNC(=O)Cn2nc(CC)n3c(cc4ccccc43)c2=O)cc1 | · | – | ? | · | · | ·
COc1ccc(CNC(=O)CSc2nc(C)cs2)cc1 | – | – | ? | – | – | –
Oc1csc(Cc2nc(-c3ccc(Br)cc3)cs2)n1 | – | – | – | ? | 130 | 38
CN1CCC2(CC1)N=C(c1ccc(F)cc1)C(=S)N2 | · | – | ? | – | – | –
COc1cc(Br)cc(/C=C/c2ccc3cccc(O)c3n2)c1OC | · | – | · | – | – | –
CCOC(=O)C1CCN(Cc2ccccn2)CC1 | · | · | · | · | – | –
FC(F)(F)c1ccc(CSc2ccccn2)cc1 | – | – | – | – | 53 | 19
CN1CCCN(C(=O)COc2ccc(Br)cc2)CC1 | · | – | · | – | – | –
COC(=O)C(=NNc1c(C)n(C)n(-c2ccccc2)c1=O)C(=O)OC | – | – | – | – | – | –
Cc1ccc(CN(Cc2cc3cccc(C)c3[nH]c2=O)C(=S)NCCCN(C)C)cc1 | – | – | 4.5µM | 35µM | – | –
COC(=O)C(Cc1ccc(O)cc1)NC(=O)CCC(=O)Nc1ccc(S(N)(=O)=O)cc1 (stereo not drawn) | – | – | – | – | – | –
CN1C(=O)c2cccc(NC(=O)C3CCCCC3)c2C1=O | · | – | · | – | – | –
Fc1ccc(/C=N/NC(=S)Nc2cccnc2)cc1 | – | – | – | – | – | 27
